According to PubChem BioAssay (NCATS):
Several values for one entry are separate records, joined by “and”; a condition that tells them apart may be missing. Identical values can stand only once. Results filed as inconclusive are left out. Values without a mark were called inactive. Activity calls are given as the source filed them. Calls follow the shape of the dose curve; as a rule, active = well fitted cell-killing curve with a large enough effect; inconclusive = small, poorly fitted or top-dose-only effect, or effect the other way; inactive = no such curve, though single readings can be large or run the other way. Peptide text beside a SMILES is read from it.

Assay: Viability qHTS for spleen associated tyrosine kinase inhibitor (SYKi) drug resistant MV4-11 cells (AID 1963824); also: nearly all actives have a fitted effect of over 35% in size
Details: SYKi-resistant MV4-11 viability, CellTiter-Glo, 72 h; series mostly up to 45 µM; viability, % of control: at the top concentration
Text: Department of Medicine, Hematology/Oncology
University Hospital Frankfurt, Germany.
Trials have shown promising clinical activity of the selective SYK inhibitor entospletinib in patients with high expressing HOXA9/MEIS1 acute leukemias. As the development of resistance mechanisms is a common problem in the use of targeted drugs, we performed a chemical library screen to identify drug sensitivities in SYK inhibitor resistant AML cells. […] Glucocorticoids are potent immunosuppressants which work in part by inhibiting the transcription of cytokine genes.
Described herein is a viability screen to look for activity in the SYK inhibitor drug resistant cell line against four NCATS compound libraries (MIPE 5.0, NPC, NPACT, and Kinase) totaling 11372 compounds. Active hits were reacquired for confirmation and further secondary assay testing.
SEQUENCE No. (e.g., 1, 2, 3, etc.); […] (e.g., Cells, Incubation, Reagent, etc.); VALUE; DESCRIPTION.
1; Media; 2uL; white, solid-bottom Corning assay plate.
2; Compounds; 23nL; Echo acoustic dispenser.
3; Cell; 5uL; 500 cells per well.
4: Incubation; 72hr; 37 C, 5% CO2, 95% humidity.
5; Reagent; 3uL; CellTiter-Glo reagent (Promega).
6; Incubation; 10min; room temperature.
7; Detection; Luminescence; ViewLux plate reader (PerkinElmer).
NOTES (numbers refer to Sequence numbers above
1. Quantitative high-throughput screening (qHTS) of small molecule compounds was conducted on drug resistant SYKi MV4-11 cell line.
2. Twenty-three nanoliter of small molecule compounds were added to each assay plates using the Echo acoustic dispenser (Beckman Coulter).
3. Cells were seeded into the assay plates at a final density of 500 cells in 5uL of media per well using the Multidrop Combi dispenser.
4. Plates were covered with stainless steel gasketed lids and incubated for 72 hours at standard cell culture conditions.
5. Viability was assessed by adding 3uL of CellTiter-Glo detection reagent (Promega).
6. Plates were covered with gasket lids and incubated for 10 minutes at room temperature.
7. Luminescence was measured on a ViewLux plate reader (PerkinElmer).
Potency is read from the fitted curve at half-maximal effect.

SMILES	viability, % of control	Potency
CCN1CCCC1=O	78.9%	–
COc1c2occc2cc2ccc(=O)oc12	73.7%	–
O=C(O)CC(CCc1ccccc1)OC1OC(CO)C(O)C(O)C1O (stereo not given)	87.2%	–
CCOC(=O)c1cc2ccc(O)cc2oc1=O	–	14.6 µM (active)
C=C[C@H]1[C@H](O[C@@H]2O[C@H](CO)[C@@H](O)[C@H](O)[C@H]2O)OC=C(C(=O)OC)[C@H]1CC(=O)O	89.6%	–
Cn1c(=O)n(-c2ccc(C(C)(C)C#N)cc2)c2c3cc(C#Cc4cccnc4)ccc3ncc21	–	0.0447 µM (active)
FC(F)(F)c1ccc(CNc2ccc(Cc3c[nH]c4ncc(Cl)cc34)cn2)cn1	–	366 nM (active) and 833 nM (active)
O=C(CCCN1CCN(c2ccc(F)cc2)CC1)NC1c2ccccc2CSc2ccccc21 (stereo not given)	–	14.6 µM (active)
CCC/C=C/C(=O)O[C@H]1CC(C)(C)CC2[C@]13[C@H](O)O[C@@]21CCC2[C@@]4(C)CC[C@H](O[C@@H]5O[C@H](C(=O)O)[C@@H](O)[C@H](O[C@@H]6O[C@H](CO)[C@H](O)[C@H](O)[C@H]6O[C@@H]6O[C@@H](C)[C@H](O)[C@@H](O)[C@H]6O[C@@H]6OC[C@](O)(CO)[C@H]6O)[C@H]5O[C@@H]5O[C@H](CO)[C@H](O)[C@H](O)[C@H]5O)C(C)(C)C4CC[C@@]2(C)[C@]1(C)C[C@H]3OC(C)=O (stereo not given in full)	66.3% [at 9.25 µM]	–
CCNC(=O)Nc1ccc2ncc(Nc3ccc(C)cc3)nc2n1	115%	–
COc1ccccc1OCCNCC(O)COc1cccc2[nH]c3ccccc3c12 (stereo not given)	–	11.9 µM (active)
CCCN1CCCC[C@H]1C(=O)Nc1c(C)cccc1C	81.6%	–
CN(CC(=O)N(Cc1ccc(C2CCCCC2)cc1)c1ccc(C(=O)O)cc1)S(=O)(=O)c1c(F)c(F)c(F)c(F)c1F	–	1.03 µM (active)
Cc1nc(NC(=O)N2CCC[C@H]2C(N)=O)sc1-c1csc(C(C)(C)C)n1	–	7.42 µM (active)
CC(C)(C)c1cc(C=O)cc(C(C)(C)C)c1O	81.4%	–
COC(=O)[C@H](Cc1ccccc1)NC(=O)[C@@H](N)CC(=O)O (H-Asp-Phe-OMe)	–	inactive
CN(Cc1ccc(C(C)(C)C)cc1)Cc1cccc2ccccc12	88.9%	–
COC(=O)C(C)C1CCC2(C)C(=O)C=CC(C)(O)C2C1O (stereo not given)	82.6%	–
O=C(Nc1cc(C(F)(F)F)cc(C(F)(F)F)c1)c1cc(Cl)ccc1O	–	517 nM (active) and 662 nM (active)
CC1=CC2/C=C(\C)CCC(O)C(=O)C(O)CC(=O)C23C(=O)NC(CC(C)C)C3C1C (stereo not given)	–	11.2 µM (active)

SMILES	viability, % of control	Potency
O=C(Nc1cccc(Nc2cc(Nc3cccc(C(F)(F)F)c3)ncn2)c1)C1CC1	–	0.259 µM (active)
CCOC(=O)c1c(CSc2ccccc2)n(C)c2cc(Br)c(O)c(CN(C)C)c12	–	10.5 µM (active)
O=c1[nH]c(=O)c2[nH]c(=O)[nH]c2[nH]1	120% [at 9.25 µM]	–
Cc1cc(C)c2nc(-c3ccccn3)cc(C(=O)Nc3ccc(S(=O)(=O)Nc4onc(C)c4C)cc3)c2c1	–	25.9 µM (active)
CC(C)CC(=O)Nc1n[nH]c2c1CN(C(=O)C1CCN(C)CC1)C2(C)C	–	259 nM (active) and 468 nM (active)
CCOC(=O)[C@H](CCc1ccccc1)N[C@@H](C)C(=O)N(CC(=O)O)C1Cc2ccccc2C1	54.2%	–
Nc1ccc(C(=O)Nc2ccccc2N)cc1	–	7.5 µM (active)
Cc1cnc(-c2cnc(NCCNc3ccc(C#N)cn3)nc2-c2ccc(Cl)cc2Cl)[nH]1	–	13 µM (active)
Cc1ccc(NS(=O)(=O)c2cc3c(cc2F)NC(=O)CC3)cc1Cl	–	16.4 µM (active)
CC(=O)N[C@@H](Cc1ccc(O)cc1)C(=O)O	102%	–
NC(=O)[C@H](O[C@@H]1O[C@H](CO)[C@@H](O)[C@H](O)[C@H]1O)c1ccccc1	95.3%	–
NC(=O)N1CCC(CC(=O)N2CCC([C@H]3c4ncc(Br)cc4CCc4cc(Cl)cc(Br)c43)CC2)CC1	–	4.17 µM (active)
CC(C)[C@H](CO)Nc1nc(Nc2cccc(Cl)c2)c2ncn(C(C)C)c2n1	–	3.32 µM (active)
Nc1nc(=S)c2[nH]cnc2[nH]1	–	1.05 µM (active)
C=CC(=O)N1CCc2ccc(-n3c(=O)ccc4cnc5ccc(-c6cnn(C)c6)cc5c43)cc21	–	0.091 µM (active)
Cc1ccc(-c2ncn(-c3ccc(Nc4nccc(-c5cccc(N6CCOCC6)c5)n4)cc3)n2)cn1	–	2.35 µM (active)
Cc1cc2c(F)c(Oc3ncnn4cc(OCC(C)OC(=O)C(C)N)c(C)c34)ccc2[nH]1 (stereo not given)	–	8.2 µM (active)
Cc1c(NC(=O)OC[C@@H]2COCCN2)cn2ncnc(Nc3ccc4c(cnn4Cc4cccc(F)c4)c3)c12	–	8.2 µM (active) and 11.8 µM (active)
NC(=O)c1cnc(NCCc2ccc(O)c(Cl)c2)nc1NCc1ccccc1	–	0.0259 µM (active)
Oc1cccc(Nc2ncnc3sc4c(c23)CCCC4)c1	–	5.8 µM (active)
